This passage reports outcome and AC50 results from PubChem BioAssay (EPA / NIEHS).

Results filed as inconclusive are left out. Active and inactive are the calls of the source. Rule for the calls, unless noted: active = hit-call score of the fitted dose curve at least 0.9, where 1 is the maximum; inactive = score below 0.9.

The nature of assay [1]: ATG_TCF_b_cat_CIS: Attagene CIS-FACTORIAL HepG2 Assay for human T-Cell-Factor with beta-catenin (TCF/b-cat) (AID 2282965). The following applies: HepG2 TCF/beta-catenin cis-reporter transcription, actives raise or lower the signal. The gist of the method:
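In this cis-format system, transfected HepG2 cells report endogenous transcription factor activity. Readout after 24 h exposure is reporter transcript abundance from RT-PCR and capillary electrophoresis, analysed for gain or loss of signal versus DMSO.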

Assay [2] can be described thus: ATG_TAL_CIS: Attagene CIS-FACTORIAL HepG2 Assay for human TAL Basal Promoter (AID 2282966).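 Note: background control endpoint measuring basal TAL promoter reporter mRNA not a specific factor.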 The following applies: HepG2 Attagene cis-factorial TAL promoter reporter; actives raise or lower the signal. The method in brief:
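Steps: transfect HepG2 with multiple reporter transcription units; dose 24 h; isolate RNA, reverse-transcribe, PCR-amplify, label with 6-FAM, digest with HpaI; resolve by capillary electrophoresis. Bidirectional fitting against DMSO baseline.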

Assay [3] is described as follows: ATG_TGFb_CIS: Attagene CIS-FACTORIAL HepG2 Assay for human Transforming Growth Factor (TGF) (AID 2282967). Conditions: HepG2 Attagene CIS TGFb reporter, mRNA transcription; actives raise or lower the signal. The method in brief: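 Bidirectional fitting relative to DMSO gave the endpoint. Underlying data: reporter mRNA from HepG2 cells carrying transiently transfected cis-regulated reporter constructs, harvested 24 h after dosing and analyzed by RT-PCR and capillary electrophoresis.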

Assay [4] addresses Nuclear receptor subfamily 1 group I member 3 (Homo sapiens) (UniProt Q14994). Kind of assay: ATG_CAR_TRANS: Attagene TRANS-FACTORIAL HepG2 Assay for human Constitutive Androstane Receptor (CAR) (AID 2282969; active = hit-call score of the fitted dose curve at least 0.9, where 1 is the maximum;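 note: activators raise reporter mRNA above DMSO so AC50 marks induction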). Conditions: HepG2 Attagene TRANS-FACTORIAL CAR reporter. The method in brief:
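HepG2 cells transiently transfected with multiplexed GAL4-UAS reporter units expressing chimeric NR-Gal4 proteins; compound exposure 24 h. Reporter mRNA measured by RT-PCR, 6-FAM labelling, HpaI digestion and capillary electrophoresis; gain-of-signal fitted against DMSO baseline.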

For assay [5], the target named is Estrogen receptor (Homo sapiens) (UniProt P03372). The assay is described as follows: ATG_ERa_TRANS: Attagene TRANS-FACTORIAL HepG2 Assay for human Estrogen Receptor alpha (ERa) (AID 2282970; active = hit-call score of the fitted dose curve at least 0.9, where 1 is the maximum). Conditions: HepG2 Attagene TRANS ERa GAL4 reporter, mRNA. The gist of the method: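 Multiplexed cell-based reporter format in HepG2: chimeric ERa-Gal4 protein drives GAL4-UAS reporter transcription. Fluorescent reporter mRNA quantified by capillary electrophoresis 24 hours after dosing; endpoint fitted as signal gain against DMSO.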

The target in assay [6] is Steroid hormone receptor ERR1 (Homo sapiens) (UniProt P11474). Kind of assay: ATG_ERRa_TRANS: Attagene TRANS-FACTORIAL HepG2 Assay for human Estrogen-Related Receptor alpha (ERRa) (AID 2282971; active = hit-call score of the fitted dose curve at least 0.9, where 1 is the maximum). Conditions: HepG2 Attagene TRANS reporter, ERRa transactivation. The method in brief:
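Signal gain relative to DMSO for an ERRa-Gal4 chimeric receptor, read as reporter mRNA by RT-PCR/capillary electrophoresis. Human HepG2 liver cells, transient multiplex reporter transfection, 24 h chemical exposure.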

The target of assay [7] is X-box-binding protein 1 (Homo sapiens) (UniProt P17861). Kind of assay: ATG_Xbp1_CIS: Attagene CIS-FACTORIAL HepG2 Assay for human X-box Binding Protein 1 (XBP1) (AID 2282972). The following applies: HepG2 XBP1 cis-element reporter, Attagene multiplex; actives raise or lower the signal. The method in brief: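 HepG2 cells transiently transfected with cis-regulated multiple reporter transcription units; endogenous transcription factor activity measured 24 hours after chemical dosing. Reporter mRNA quantified by RT-PCR, 6-FAM primer extension, HpaI digestion and capillary electrophoresis; bidirectional fitting versus DMSO.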

Assay [8] in a line: ATG_M_19_TRANS: Attagene TRANS-FACTORIAL HepG2 Assay for M19 Transcription Factor (Internal Marker) (AID 2282974; active = hit-call score of the fitted dose curve at least 0.9, where 1 is the maximum). The following applies: HepG2 Attagene TRANS-FACTORIAL M19 internal marker reporter. The gist of the method:
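HepG2 transiently transfected with GAL4-UAS multiplex reporter constructs, exposed 24 h; reporter RNA quantified by RT-PCR, 6-FAM labeling, HpaI digestion and capillary electrophoresis; internal background marker fitted upward versus DMSO.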

Assay [9] in a line: ATG_GAL4_TRANS: Attagene TRANS-FACTORIAL HepG2 Assay for GAL4 (Internal Marker) (AID 2282976; active = hit-call score of the fitted dose curve at least 0.9, where 1 is the maximum). The following applies: HepG2 Attagene TRANS GAL4 internal marker reporter. The gist of the method: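 Liver HepG2 line bearing multiplexed GAL4-UAS reporter constructs; 24 h chemical treatment. Transcripts were quantified as fluorescent fragments on capillary electrophoresis after RT-PCR and HpaI cut, with activity fitted upward from DMSO.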

Assay [10] in a line: ATG_VDRE_CIS: Attagene CIS-FACTORIAL HepG2 Assay for human Vitamin D Receptor Element (VDRE) (AID 2282968). Conditions: HepG2 VDRE cis-reporter transcription, actives raise or lower the signal. The gist of the method: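 HepG2 cells transiently transfected with cis-element reporter units, dosed 24 h; reporter mRNA measured by RT-PCR, 6-FAM labeling, HpaI digestion and capillary electrophoresis. Activity fitted bidirectionally against DMSO baseline.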

X-box-binding protein 1 (Homo sapiens), sequence (P17861 whole entry, looked up): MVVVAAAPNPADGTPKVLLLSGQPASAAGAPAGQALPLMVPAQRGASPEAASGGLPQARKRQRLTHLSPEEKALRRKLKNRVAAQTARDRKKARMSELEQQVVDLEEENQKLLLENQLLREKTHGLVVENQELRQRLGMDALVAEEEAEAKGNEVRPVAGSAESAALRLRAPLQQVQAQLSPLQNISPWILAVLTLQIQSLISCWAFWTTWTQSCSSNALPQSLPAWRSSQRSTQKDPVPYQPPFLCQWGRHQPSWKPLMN
Nuclear receptor subfamily 1 group I member 3 (Homo sapiens), sequence (Q14994 whole entry, looked up, the tested form may be a part): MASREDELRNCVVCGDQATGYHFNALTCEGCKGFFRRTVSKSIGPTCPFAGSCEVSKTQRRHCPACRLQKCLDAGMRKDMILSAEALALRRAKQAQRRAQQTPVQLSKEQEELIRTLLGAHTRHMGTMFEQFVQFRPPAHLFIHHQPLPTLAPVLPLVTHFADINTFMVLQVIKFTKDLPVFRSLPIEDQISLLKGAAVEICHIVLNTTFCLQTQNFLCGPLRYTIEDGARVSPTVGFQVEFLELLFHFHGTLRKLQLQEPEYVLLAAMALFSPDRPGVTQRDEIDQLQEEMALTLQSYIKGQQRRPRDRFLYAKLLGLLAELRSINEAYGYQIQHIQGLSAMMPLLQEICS
Estrogen receptor (Homo sapiens), sequence (P03372 whole entry, looked up, the tested form may be a part): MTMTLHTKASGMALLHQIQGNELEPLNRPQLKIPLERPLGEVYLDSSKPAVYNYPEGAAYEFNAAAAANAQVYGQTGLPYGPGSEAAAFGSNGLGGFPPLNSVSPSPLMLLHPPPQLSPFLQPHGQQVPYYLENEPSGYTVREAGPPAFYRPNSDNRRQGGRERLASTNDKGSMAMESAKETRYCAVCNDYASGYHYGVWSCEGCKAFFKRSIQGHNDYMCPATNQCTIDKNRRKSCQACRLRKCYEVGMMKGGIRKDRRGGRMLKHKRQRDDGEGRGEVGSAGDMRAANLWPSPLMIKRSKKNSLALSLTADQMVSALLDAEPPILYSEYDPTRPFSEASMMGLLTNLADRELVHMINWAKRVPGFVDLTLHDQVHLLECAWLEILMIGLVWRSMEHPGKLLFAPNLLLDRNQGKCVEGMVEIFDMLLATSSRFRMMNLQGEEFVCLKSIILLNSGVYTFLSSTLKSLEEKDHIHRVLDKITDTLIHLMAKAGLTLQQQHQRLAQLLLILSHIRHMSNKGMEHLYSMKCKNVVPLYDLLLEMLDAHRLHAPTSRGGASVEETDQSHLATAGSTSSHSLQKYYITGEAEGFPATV
Steroid hormone receptor ERR1 (Homo sapiens), sequence (P11474 whole entry, looked up, the tested form may be a part): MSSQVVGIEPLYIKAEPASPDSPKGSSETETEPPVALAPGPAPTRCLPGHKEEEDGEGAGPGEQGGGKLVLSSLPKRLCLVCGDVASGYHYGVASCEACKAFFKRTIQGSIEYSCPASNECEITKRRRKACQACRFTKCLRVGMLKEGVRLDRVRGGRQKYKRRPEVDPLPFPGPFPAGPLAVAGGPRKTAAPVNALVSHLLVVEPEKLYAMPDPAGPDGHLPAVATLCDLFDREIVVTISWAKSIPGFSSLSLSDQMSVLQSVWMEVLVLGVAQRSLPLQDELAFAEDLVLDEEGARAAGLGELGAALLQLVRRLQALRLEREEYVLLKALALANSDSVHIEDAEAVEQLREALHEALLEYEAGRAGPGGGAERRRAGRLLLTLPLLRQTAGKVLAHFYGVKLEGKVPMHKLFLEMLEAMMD

In the case of `O=C1c2c(O)ccc(Nc3ccc(CCO)cc3)c2C(=O)c2c([N+](=O)[O-])ccc(O)c21`, the call in assay [1], in assay [2], in assay [3], in [4] and in assay [5] was inactive.
Regarding `OC(O)C(F)(F)C(F)(F)F`, the outcome in [1], in [2], in assay [3], in assay [5] and in [6] was inactive.
For the compound `CCOCOCC`, the compound was classed as inactive in assay [1], in assay [2], in assay [3], in assay [5], in assay [7] and in [8].
In the case of `F[Si-2](F)(F)(F)(F)F`, the outcome in [1], in [2], in [3] and in [6] was inactive.
As for `O=S(=O)(O)CCC(F)(F)C(F)(F)C(F)(F)C(F)(F)C(F)(F)C(F)(F)C(F)(F)C(F)(F)F`, the result in assay [1], in assay [2], in assay [3], in [5], in assay [6] and in [9] was inactive.
Broadly, the AC50 is the midpoint of the concentration-response curve, whichever way the signal moves. Turning to `OCCCC(F)(F)C(F)(F)C(F)(F)C(F)(F)C(F)(F)C(F)(F)C(F)(F)C(F)(F)F`, the AC50 in assay [1] is 28.9 µM (active); in [5] it was 10.9 µM (active). Moreover, the call in [2], in [3], in assay [6] and in assay [7] was inactive.
With `CC(C)OC=O`, the compound was called inactive in [1], in assay [2], in [3], in assay [10] and in assay [8].
On to `CCOC(=O)C1CC(=O)C(=C(O)C2CC2)C(=O)C1` (centres undefined), for which the result in [1], in assay [2], in assay [3], in assay [10], in assay [7] and in assay [9] was inactive.
For `CC(C)(C)C(=O)C1C(=O)c2ccccc2C1=O`, the outcome in assay [1], in assay [2], in assay [3], in assay [4], in [5] and in assay [7] was inactive.
For `Cc1ccc([N+](=O)[O-])c(C)c1`, the result in assay [1], in assay [2], in assay [3], in assay [4], in assay [6] and in assay [7] was inactive.
On to `CCCCCCCCCCCCCCCCC`, for which the outcome in assay [1], in assay [2], in [3], in assay [5] and in assay [7] was inactive.
Take `CCCCCCCC/C=C\CCCCCCCC(=O)N(C)CC(=O)O`: the result in assay [1], in [2], in assay [3], in assay [5], in assay [7] and in assay [8] was inactive.
As for `O=C(O)C(F)(F)OC(F)(F)C(F)(F)OC(F)(F)C(F)(F)OC(F)(F)F`, the call in assay [1], in assay [2], in assay [3], in assay [5] and in assay [7] was inactive.
For `CCOC(=O)CC(=O)C(F)(F)C(F)(F)F`, the outcome in [1], in [2], in assay [3], in assay [5], in [6] and in assay [7] was inactive. Also, the outcome in assay [9] was inactive.
`NCC(F)(F)C(F)(F)C(F)(F)C(F)(F)C(F)(F)C(F)(F)C(F)(F)C(F)(F)F`: the compound was called inactive in assay [1], in assay [2], in assay [3], in [5] and in [6].
Regarding `OCC(F)(F)C(F)(F)C(F)(F)C(F)(F)C(F)(F)C(F)(F)CO`, the result in assay [1], in assay [2], in assay [3], in assay [7] and in assay [8] was inactive. In addition, in assay [5], the AC50 is 0.0538 µM (active).
Take `CC(C)OC(=O)COc1ccc(Cl)cc1Cl`: the call in assay [1], in assay [2], in assay [3], in assay [4] and in assay [5] was inactive.
For `Nc1cccnc1N`, the compound was called inactive in [1], in [2], in assay [3], in assay [4] and in assay [7].
For `CCN(CC)c1ccc(N=Nc2ccccc2)cc1`, the compound was called inactive in [1], in assay [2], in assay [3], in assay [5] and in assay [8].
Regarding `NC(O)(C(F)(F)F)C(F)(F)F`, the outcome in assay [1], in assay [2], in assay [3], in assay [10], in [7] and in assay [9] was inactive.
For the compound `O=C(Cl)C(F)(F)C(F)(F)C(F)(F)C(F)(F)C(F)(F)C(F)(F)C(F)(F)F`, the result in assay [1], in assay [2], in [3] and in assay [7] was inactive. The concentration at half-maximal activity (AC50) in assay [5] is 53.1 µM (active).
Consider `Cc1cccc(C)n1`, for which the result in [1], in assay [2], in [3], in assay [10], in [7] and in assay [8] was inactive. Besides, the result in assay [9] was inactive.
For the compound `O=C=NCc1cccc(CN=C=O)c1`, the compound was called inactive in assay [1], in [2], in [3] and in [4].
Take `C[C@]12CC[C@H]3C(=CCc4cc(O)ccc43)[C@@H]1CCC2=O`: the compound was called inactive in [1], in assay [2], in [3], in [4], in assay [6] and in assay [7]. Also, the result in [8] and in assay [9] was inactive.
For the compound `CC(C)(C)c1cc(CCC(=O)OCC(COC(=O)CCc2cc(C(C)(C)C)c(O)c(C(C)(C)C)c2)(COC(=O)CCc2cc(C(C)(C)C)c(O)c(C(C)(C)C)c2)COC(=O)CCc2cc(C(C)(C)C)c(O)c(C(C)(C)C)c2)cc(C(C)(C)C)c1O`, the outcome in [1], in [2], in assay [3] and in assay [4] was inactive. Also, the AC50 in assay [5] was 21.8 µM (active).
Take `N#CCCOCCC#N`: the outcome in assay [1], in assay [2], in assay [10], in assay [4], in [6] and in [7] was inactive.
Consider `O=C(O)C(F)(F)C(F)(F)C(F)(F)OC(F)(F)F`, for which the compound was called inactive in [1], in assay [2], in assay [10], in [4] and in [9].
`O=C(Cl)C(F)(F)C(F)(F)C(F)(F)C(F)(F)C(F)(F)C(F)(F)F`: the result in assay [1], in assay [2], in [10], in assay [5] and in assay [6] was inactive.
Take `CCN=C1C=CC(=C(c2ccc(N(CC)CC)cc2)c2ccc(N(CC)CC)cc2)c2ccccc21`: the AC50 in assay [1] was 0.885 µM (active); in [10], 1.15 µM (active). The outcome in assay [2] and in assay [9] was inactive.
`C[Si](C)O[Si](C)C`: the compound was classed as inactive in assay [1], in assay [2], in assay [10] and in assay [7].
`CC(=O)CCC(C)C`: the call in assay [1], in [2], in assay [4], in assay [5] and in assay [7] was inactive.
For the compound `CN(C)C(C)(C)CO`, the compound was classed as inactive in assay [1], in assay [2], in assay [10], in assay [5], in [7] and in assay [8].
Turning to `CC(C)CCCC(C)CCO` (centres undefined), the outcome in [1], in assay [2], in [10], in assay [5], in assay [7] and in [9] was inactive.
As to `CCC(Cc1c(I)cc(I)c(N)c1I)C(=O)O` (centres undefined), the AC50 in assay [1] is 55.5 µM (active); in [5] it was 4.99 µM (active). Also, the outcome in assay [2] and in assay [7] was inactive.
